Screening data from PubChem.
The list is not random: actives were taken first. Their share in the collection is about 21%.
D3 ag: D3 dopamine receptor (human) agonism; P35462; max activation, %; D3R DiscoveRx beta-arrestin cells, luminescence, 90 min; hit rate 0.58% among 410,000; in the data active = max activation above about 30%
Target sequence (P35462 whole entry, looked up): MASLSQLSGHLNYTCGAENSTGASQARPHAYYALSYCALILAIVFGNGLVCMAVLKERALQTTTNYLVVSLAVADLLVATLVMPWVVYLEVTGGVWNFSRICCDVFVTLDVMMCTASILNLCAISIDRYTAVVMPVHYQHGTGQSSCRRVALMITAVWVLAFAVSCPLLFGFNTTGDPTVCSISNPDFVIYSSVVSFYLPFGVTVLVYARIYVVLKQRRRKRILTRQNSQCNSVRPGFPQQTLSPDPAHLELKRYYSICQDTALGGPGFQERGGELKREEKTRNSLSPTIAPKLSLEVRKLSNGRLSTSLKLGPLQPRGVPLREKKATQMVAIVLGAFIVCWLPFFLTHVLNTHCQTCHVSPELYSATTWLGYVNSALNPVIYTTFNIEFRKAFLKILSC
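Agonist-mode cell screen: cells plated at 1500/well and incubated overnight at 37 °C, then exposed to library compounds for 90 min at 37 °C. Detection reagent was added for 30–60 min at room temperature, and luminescence was read.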
D3 antag: blocks the human D3 dopamine receptor; P35462; D3R cells, DiscoveRx beta-arrestin luminescence, antagonist mode; active compounds read low; max response, negative = inhibition, %; hit rate 2.5% among 360,000; AID 652054; in the data active = max response below about -50%; inconclusive = no clear call, values can overlap the other calls
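Cells expressing the human receptor were seeded at 1500 cells/well, incubated overnight at 37 degrees C in 5% CO2, then exposed to library compounds with dopamine controls for 90 minutes at 37 degrees C before luminescent detection.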
ClpP mod: qHTS Assay for Activators of ClpP | ATP-dependent Clp protease proteolytic subunit (Bacillus subtilis (strain 168)), P80244 | purified B. subtilis ClpP, FRET peptide cleavage, 20 min | Potency, µM (highest dose often 57.5 µM) | hit rate 1.9% among 340,000; active = well fitted falling curve with a large enough effect; inconclusive = small, poorly fitted or top-dose-only effect; inactive = no such curve, though single readings can be large or run the other way; also: the source files actives as falling curves though it sought activators and does not explain the sign; nearly all actives have a fitted effect of over 65% in size
Target sequence (P80244 whole entry, looked up): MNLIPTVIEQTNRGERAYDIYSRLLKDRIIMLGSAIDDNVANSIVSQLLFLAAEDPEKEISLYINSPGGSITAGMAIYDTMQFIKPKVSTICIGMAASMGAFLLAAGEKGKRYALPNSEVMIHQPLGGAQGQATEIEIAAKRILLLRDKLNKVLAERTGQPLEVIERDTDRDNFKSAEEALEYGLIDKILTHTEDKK
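FRET quenching reversal measured ClpP activation: 10 microg/mL B. subtilis ClpP at pH 8 with the FRET-FV decapeptide, read at 430 nm after 320 nm excitation. The 20-min minus 0-min signal was scaled between DMSO/no-enzyme wells and ADEP (5.8 microM final).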
IL1B secr inh: inhibitors of inflammasome signaling (IL-1 beta secretion). THP-1 LPS/ATP IL-1B secretion, AlphaLISA, 16 h; active compounds read low. hit rate 4.7% among 360,000. activity change, % at 57.5 µM. AID 743279; in the data active = activity change below about -50%; inconclusive = mostly about -30% to -49%
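Secreted IL-1B measured by AlphaLISA bead assay after 16 h compound exposure of THP-1 cells; compounds (final up to 57.5 uM) added 1 h before LPS (250 ng/mL) and ATP (1.25 mM) stimulation; lower signal means less secretion.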
TDP1 cell CPT: growth inhibition of DT40 Tdp1-/-;hTDP1 cells with camptothecin (screen for TDP1 inhibitors); chicken DT40 Tdp1-/-;hTDP1 cells + 20 nM CPT, ATP luminescence, 48 h; hit rate 12% among 420,000; Potency, µM (top dose mostly 46.2 µM), hits mostly inhibitors; also: nearly all actives have a fitted effect of over 55% in size
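Chicken DT40 Tdp1-/- cells complemented with human TDP1, 400 cells/well, exposed to compounds plus 20 nM camptothecin for at least 48 h at 37 C; viability read as ATP content by CellTiter-Glo luminescence.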
TDP1 cell noCPT: qHTS for Inhibitors of human tyrosyl-DNA phosphodiesterase 1 (TDP1): qHTS in cells in absence of CPT | DT40 Tdp1-/- hTDP1 cells, no CPT, ATP luminescence, 48 h | Potency, µM (doses to about 46.2 µM), usual class: inhibitors | hit rate 15% among 420,000 | AID 686978, 2013; also: nearly all actives have a fitted effect of over 55% in size
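A cellular qHTS used chicken DT40 cells lacking endogenous Tdp1 but carrying stably transfected human TDP1. Compounds were applied without camptothecin, and cell growth kinetics were judged by ATP-dependent luminescence after ≥48 hr.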
Numbers stand for hits; - = inactive; ? = inconclusive; . = no result given. Unless noted, calls follow the shape of the dose curve; as a rule, active = well fitted inhibition curve with a large enough effect; inconclusive = small, poorly fitted or top-dose-only effect; inactive = flat fitted curve, though single readings scatter.

SMILES | D3 ag | D3 antag | ClpP mod | IL1B secr inh | TDP1 cell CPT | TDP1 cell noCPT
COc1cc2nc(N(CCCN(C)C)C(=O)c3ccc(S(=O)(=O)N4CCc5ccccc5C4)cc3)sc2cc1OC | - | - | - | -96.2 | ? | ?
COc1ccc(CCC(=O)NCc2nc3cccnc3n2Cc2ccc(C)cc2)cc1 | - | . | - | . | ? | 23µM
Cc1ccc(S(=O)(=O)N2CCC(C(=O)Nc3ccc(S(=O)(=O)N4CCCC4)cc3)CC2)cc1C | - | - | - | - | ? | 18µM
Clc1ccc(-c2nnc(-c3ccccc3)c(-c3ccccc3)n2)cc1 | - | ? | - | - | - | -
CC(=O)c1cccc(NC(=O)Cc2coc3cc4c(cc23)CCC4)c1 | - | - | - | - | ? | 6.5µM
CN(C)c1cccc(C(=O)N2CCC(c3c[nH]c4ccccc34)(c3c[nH]c4ccccc34)CC2)c1 | - | . | - | . | ? | ?
CC(C)NC(=O)c1cc(C2CCCCN2C(=O)c2ccc(C(C)C)cc2)on1 (stereo not drawn) | - | - | - | - | ? | ?
FC(F)(F)c1cccc(Oc2nc(-c3ccccc3)nnc2C(F)(F)F)c1 | - | - | - | ? | - | ?
Cc1csc(=Nc2ccccc2)n1Cc1ccco1 | - | - | - | - | - | ?
CC1CN(c2cc3c(cc2F)c(=O)c(C(=O)O)cn3-c2ccc(F)cc2F)CCN1 (stereo not drawn) | - | . | . | . | - | -
CC(C)(C)N(Cc1ccccc1)C(=O)c1cc2ccccc2o1 | - | - | - | - | ? | 11.6µM
COCCCNCCOCCOc1ccc(C)cc1Br | - | ? | - | - | - | ?
COc1ccc(NC(=O)/C(C#N)=C/C=C/c2ccco2)cc1 | - | ? | - | -67 | 8.2µM | 9.2µM
CCN1CCN(CC(=O)c2ccc(OC)cc2)CC1 | - | - | - | - | - | -
CN(CC(=O)N1CCN(Cc2ccccc2)CC1)C(=O)Cc1ccc(Cl)c(Cl)c1 | - | - | . | - | ? | 15µM
CCn1ccnc1CNC(=O)c1ccc2oc(CCCc3ccccc3)nc2c1 | - | -51 | - | - | ? | -
COc1ccc(C(NC(=O)/C=C/c2ccco2)c2ccc(OC)c(OC)c2)cc1OC | - | -56 | - | - | - | -
Cc1oc(-c2ccccc2Cl)nc1CS(=O)(=O)CC(=O)NC1CCCC1 | - | - | - | - | - | ?
COc1cccc(Nc2nc(C)nc3c2oc2ccccc23)c1 | - | - | . | - | ? | 21µM
CCCS(=O)(=O)NC(=O)C1(C)CCN(C(=O)/C=C/c2ccccc2)C1 (stereo not drawn) | - | - | - | - | - | -
CN(c1ccccc1)S(=O)(=O)c1cccc(NC(=O)CSc2nncs2)c1 | - | - | - | - | 7.3µM | 8.2µM
COC(=O)c1ccc(NC(=O)CCN2CCN(CCC(=O)Nc3ccc(C(=O)OC)cc3)CC2)cc1 | - | - | - | - | - | ?
O=C1C(=Cc2cccc(Cl)c2)CCc2ccccc21 | - | - | - | - | ? | 20.6µM
CCOC(=O)c1sc(NC(=O)CSc2nc3c(cc2C#N)CCCCCC3)c(C#N)c1C | - | - | - | - | 16µM | 26µM
CCc1ccc(C(=O)NC(=S)Nc2ccc3c(c2)OCCO3)cc1 | - | - | - | - | ? | ?
SMILES | D3 ag | D3 antag | ClpP mod | IL1B secr inh | TDP1 cell CPT | TDP1 cell noCPT
COC(=O)c1c(NC(=O)C2=COCCO2)sc(C)c1C | - | - | ? | -60 | - | ?
C[C@H](CO)N1C[C@H](C)[C@@H](CN(C)Cc2ccccc2)Oc2c(NC(=O)C3CCCCC3)cccc2C1=O | - | - | - | -72 | ? | ?
Cc1cc(C(=O)CSc2nncs2)c(C)n1-c1ccc2c(c1)OCO2 | - | - | - | -69 | 21µM | 18µM
CCNC(=O)NC(=O)C(C)Oc1ccc(Br)cc1Br (stereo not drawn) | - | - | . | - | - | -
COc1cc(C2c3c(-c4ccccc4O)n[nH]c3C(=O)N2CCO)ccc1OCC(C)C (stereo not drawn) | - | . | - | . | ? | ?
O=S1(=O)CCOCCCN1Cc1ccc(F)cc1 | . | . | - | . | - | ?
Cc1ccc(CN2CCC(NC(=O)c3ccccc3)CC2)cc1 | - | -96 | . | - | ? | 18µM
CCn1c(SCc2ccc(F)cc2Cl)nnc1-c1nonc1NC(C)=O | - | . | - | . | 16µM | 18µM
Cc1ccc(-c2cc3ncc4c(n3n2)-c2ccccc2OC4)cc1 | - | . | - | . | - | -
COc1cc2nc3n(c(=O)c2cc1OC)-c1cc2ccccc2cc1C(=O)NC3Cc1ccccc1 (stereo not drawn) | - | - | ? | - | ? | 16µM
Nc1ccc(N=Nc2ccccc2)c2cccnc12 | - | - | - | - | - | -
N#C/C(=C(/O)c1ccco1)c1nc2ccccc2s1 | - | ? | - | - | ? | 14.6µM
Cc1cc(C)cc(NC(=O)CN2CCC(NC(=O)c3ccccc3F)CC2)c1 | - | - | - | - | - | -
COc1ccc(-c2nc(C(N)=O)c3[nH]c(=O)n(-c4cccc(Cl)c4)c3n2)cc1OC | - | - | - | - | ? | 21µM
O=C(Nc1cccc(Cl)c1)c1c(NC(=O)C(F)(F)F)sc2c1CCCC2 | - | . | - | . | 6.5µM | 3.3µM
O=S(=O)(c1ccc(Br)s1)N1CCN(CCOc2ccccc2)CC1 | - | - | - | ? | 21µM | ?
COC(=O)c1c(C)oc2ccc(N(C(=O)c3ccncc3)S(=O)(=O)c3ccc4ccccc4c3)cc12 | - | - | - | - | 23µM | 15µM
Cc1ccc(C)c(OCCCCn2cnc3ccccc3c2=O)c1 | - | - | - | - | ? | ?
CCOC(=O)N1CCC(NC(=O)c2ccc3c(c2)N(Cc2ccc(F)cc2)C(=O)c2ccccc2S3(=O)=O)CC1 | - | . | - | . | ? | ?
CC(C)C[C@@H]1COc2cccc(N(C)CCO)c2S(=O)(=O)N1 | - | - | - | - | - | ?
CC(O)c1c(-c2ccccc2)nn(C)c1Cl (stereo not drawn) | - | - | . | - | - | ?
